The supplement of paper PMC8728848
The full list was thinned out, with the strongest signals kept by preference.

Legend:
Assay in all cases: glycan array binding signal (z-score within array); higher = stronger binding
Details in all cases: glycan notation: IUPAC condensed, linker removed
Fuc(a1-2)Gal(b1-4)Glc6S = biological target: Fuc(a1-2)Gal(b1-4)Glc6S
Outline: (§1)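 Glycan array data came from 3228 arrays in the Consortium for Functional Glycomics database, and only arrays with an available protein sequence were kept. Glycan names were put into IUPAC-condensed notation, and columns mapping to the same glycan were averaged. The binding signal is a within-array Z-score, averaged across arrays of one protein sequence run at different concentrations or buffers and across linkers. A negative Z-score can be read as non-binding.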

[1] = biological target: Fuc(a1-2)Gal3S(b1-4)GlcNAc
Outline: as §1

[2] = biological target: Fuc(a1-2)Gal6S(b1-4)Glc6S
Outline: as §1

[3] = biological target: Fuc(a1-2)[Gal(a1-3)]Gal(b1-4)GlcNAc(b1-3)[Fuc(a1-2)[Gal(a1-3)]Gal(b1-4)GlcNAc(b1-6)]GalNAc
Outline: as §1

[4] = biological target: Fuc(a1-3)[Gal(b1-4)]GlcNAc(b1-3)Gal(b1-4)[Fuc(a1-3)]GlcNAc(b1-3)Gal(b1-4)[Fuc(a1-3)]GlcNAc
Outline: as §1

[5] = biological target: Fuc(a1-3)[Gal3S(b1-4)]GlcNAc6S
Outline: as §1

Fuc(a1-4)GlcNAc = biological target: Fuc(a1-4)GlcNAc
Outline: as §1

Gal(a1-3)Gal(b1-3)GlcNAc = biological target: Gal(a1-3)Gal(b1-3)GlcNAc
Outline: as §1

[6] = biological target: Gal(a1-3)Gal(b1-3)[Fuc(a1-4)]GlcNAc(b1-2)Man(a1-3)[Gal(a1-3)Gal(b1-3)[Fuc(a1-4)]GlcNAc(b1-2)Man(a1-6)]Man(b1-4)GlcNAc(b1-4)GlcNAc
Outline: as §1

[7] = biological target: Gal(a1-3)Gal(b1-4)[Fuc(a1-3)]GlcNAc(b1-2)Man(a1-3)[Gal(a1-3)Gal(b1-4)[Fuc(a1-3)]GlcNAc(b1-2)Man(a1-6)]Man(b1-4)GlcNAc(b1-4)GlcNAc
Outline: as §1

[8] = biological target: Gal(a1-3)[Gal(a1-4)]Gal(b1-4)GlcNAc
Outline: as §1

[9] = biological target: Gal(b1-3)GalNAc(b1-3)Gal(a1-4)Gal(b1-4)Glc
Outline: as §1

[10] = biological target: Gal(b1-3)GlcNAc(b1-3)Gal(b1-3)GlcNAc
Outline: as §1

[11] = biological target: Gal(b1-3)GlcNAc(b1-3)Gal(b1-4)GlcNAc(b1-2)Man(a1-3)[Gal(b1-3)GlcNAc(b1-3)Gal(b1-4)GlcNAc(b1-2)Man(a1-6)]Man(b1-4)GlcNAc(b1-4)GlcNAc
Outline: as §1

[12] = biological target: Gal(b1-3)GlcNAc(b1-3)Gal(b1-4)GlcNAc(b1-6)[Gal(b1-3)GlcNAc(b1-3)]Gal(b1-4)Glc
Outline: as §1

[13] = biological target: Gal(b1-3)GlcNAc(b1-6)[Gal(b1-3)]GalNAc
Outline: as §1

[14] = biological target: Gal(b1-3)[Fuc(a1-4)]GlcNAc(b1-2)Man(a1-3)[Gal(b1-3)[Fuc(a1-4)]GlcNAc(b1-2)Man(a1-6)]Man(b1-4)GlcNAc(b1-4)[Fuc(a1-6)]GlcNAc
Outline: as §1

[15] = biological target: Gal(b1-4)GlcNAc(b1-2)Man(a1-6)[Man(a1-3)]Man(b1-4)GlcNAc(b1-4)GlcNAc
Outline: as §1

[16] = biological target: Gal(b1-4)GlcNAc(b1-3)Gal(b1-4)GlcNAc(b1-2)Man(a1-3)[Gal(b1-4)GlcNAc(b1-3)Gal(b1-4)GlcNAc(b1-2)Man(a1-6)]Man(b1-4)GlcNAc(b1-4)GlcNAc
Outline: as §1

[17] = biological target: Gal(b1-4)GlcNAc(b1-3)Gal(b1-4)GlcNAc(b1-2)[Gal(b1-4)GlcNAc(b1-3)Gal(b1-4)GlcNAc(b1-6)]Man(a1-6)[Gal(b1-4)GlcNAc(b1-3)Gal(b1-4)GlcNAc(b1-2)Man(a1-3)]Man(b1-4)GlcNAc(b1-4)[Fuc(a1-6)]GlcNAc
Outline: as §1

[18] = biological target: Gal(b1-4)GlcNAc(b1-3)Gal(b1-4)[Fuc(a1-3)]GlcNAc(b1-3)Gal(b1-4)[Fuc(a1-3)]GlcNAc
Outline: as §1

[19] = biological target: Gal(b1-4)GlcNAc(b1-3)[GlcNAc(b1-6)]Gal(b1-4)GlcNAc
Outline: as §1

[20] = biological target: Gal(b1-4)GlcNAc(b1-6)Gal(b1-4)GlcNAc
Outline: as §1

[21] = biological target: Gal(b1-4)GlcNAc(b1-6)[Gal(b1-3)]GalNAc
Outline: as §1

Gal3S(b1-3)GlcNAc = biological target: Gal3S(b1-3)GlcNAc
Outline: as §1

[22] = biological target: Gal3S(b1-4)[Fuc(a1-3)]Glc6S
Outline: as §1

GalNAc(a1-3)Gal = biological target: GalNAc(a1-3)Gal
Outline: as §1

GalNAc(b1-3)GlcNAc = biological target: GalNAc(b1-3)GlcNAc
Outline: as §1

GalNAc(b1-4)GlcNAc = biological target: GalNAc(b1-4)GlcNAc
Outline: as §1

GalNAc6S(b1-4)GlcNAc = biological target: GalNAc6S(b1-4)GlcNAc
Outline: as §1

[23] = biological target: GlcNAc(a1-3)Gal(b1-4)GlcNAc
Outline: as §1

[24] = biological target: GlcNAc(a1-4)Gal(b1-4)GlcNAc(b1-3)Gal(b1-4)[Fuc(a1-3)]GlcNAc(b1-3)Gal(b1-4)[Fuc(a1-3)]GlcNAc
Outline: as §1

[25] = biological target: GlcNAc(b1-2)Man(a1-3)[GlcNAc(b1-4)][GlcNAc(b1-2)Man(a1-6)]Man(b1-4)GlcNAc(b1-4)[Fuc(a1-6)]GlcNAc
Outline: as §1

[26] = biological target: GlcNAc(b1-2)[GlcNAc(b1-4)]Man(a1-3)[GlcNAc(b1-4)][GlcNAc(b1-2)Man(a1-6)]Man(b1-4)GlcNAc(b1-4)GlcNAc
Outline: as §1

[27] = biological target: Man(a1-2)Man(a1-2)Man(a1-6)[Man(a1-3)]Man
Outline: as §1

Man(a1-3)[Man(a1-6)]Man = biological target: Man(a1-3)[Man(a1-6)]Man
Outline: as §1

[28] = biological target: Man(a1-3)[Man(a1-6)]Man(a1-6)[Man(a1-3)]Man(b1-4)GlcNAc(b1-4)GlcNAc
Outline: as §1

Neu5Ac(a2-3)Gal = biological target: Neu5Ac(a2-3)Gal
Outline: as §1

[29] = biological target: Neu5Ac(a2-3)Gal(b1-3)GalNAc
Outline: as §1

[30] = biological target: Neu5Ac(a2-3)Gal(b1-3)GalNAc(b1-4)[Neu5Ac(a2-3)]Gal(b1-4)Glc
Outline: as §1

[31] = biological target: Neu5Ac(a2-3)Gal(b1-3)GlcNAc(b1-3)GalNAc
Outline: as §1

[32] = biological target: Neu5Ac(a2-3)Gal(b1-3)GlcNAc(b1-6)GalNAc
Outline: as §1

Neu5Ac(a2-3)Gal(b1-4)Glc = biological target: Neu5Ac(a2-3)Gal(b1-4)Glc
Outline: as §1

[33] = biological target: Neu5Ac(a2-3)Gal(b1-4)GlcNAc(b1-6)[Gal(b1-3)]GalNAc
Outline: as §1

[34] = biological target: Neu5Ac(a2-3)Gal(b1-4)GlcNAc(b1-6)[Neu5Ac(a2-3)Gal(b1-3)]GalNAc
Outline: as §1

[35] = biological target: Neu5Ac(a2-3)Gal(b1-4)[Fuc(a1-3)]GlcNAc(b1-3)GalNAc
Outline: as §1

[36] = biological target: Neu5Ac(a2-6)GalNAc(b1-4)GlcNAc
Outline: as §1

[37] = biological target: Neu5Ac(a2-8)Neu5Ac(a2-3)Gal(b1-4)GlcNAc
Outline: as §1

[38] = biological target: Neu5Ac(b2-6)Gal(b1-4)GlcNAc
Outline: as §1

Neu5Ac(b2-6)GalNAc = biological target: Neu5Ac(b2-6)GalNAc
Outline: as §1

B1: Thrombomodulin (Mus musculus) (protein)
chain: ALAKLQPTGSQCVEHECFALFQGPATFLDASQACQRLQGHLMTVRSSVAADVISLLLSQSSMDLGPWIGLQLPQGCDDPVHLGPLRGFQWVTGDNHTSYSRWARPNDQTAPLCGPLCVTVSTATEAAPGEPAWEEKPCETETQGFLCEFYFTASC
Fuc(a1-2)Gal(b1-4)Glc6S
  glycan array binding signal (z-score): 0.107
[1]
  glycan array binding signal (z-score): -0.236
[2]
  glycan array binding signal (z-score): -0.056
[3]
  glycan array binding signal (z-score): 5.4
[4]
  glycan array binding signal (z-score): -0.183
[5]
  glycan array binding signal (z-score): -0.172
Fuc(a1-4)GlcNAc
  glycan array binding signal (z-score): 3.52
Gal(a1-3)Gal(b1-3)GlcNAc
  glycan array binding signal (z-score): 4.59
[6]
  glycan array binding signal (z-score): 0.179
[7]
  glycan array binding signal (z-score): 0.955
[8]
  glycan array binding signal (z-score): 0.213
[9]
  glycan array binding signal (z-score): -0.277
[10]
  glycan array binding signal (z-score): 0.083
[11]
  glycan array binding signal (z-score): -0.022
[12]
  glycan array binding signal (z-score): 0.148
[13]
  glycan array binding signal (z-score): -0.267
[14]
  glycan array binding signal (z-score): 0.595
[15]
  glycan array binding signal (z-score): 0.088
[16]
  glycan array binding signal (z-score): 1.25
[17]
  glycan array binding signal (z-score): 0.053
[18]
  glycan array binding signal (z-score): 0.126
[19]
  glycan array binding signal (z-score): -0.029
[20]
  glycan array binding signal (z-score): -0.219
[21]
  glycan array binding signal (z-score): -0.326
Gal3S(b1-3)GlcNAc
  glycan array binding signal (z-score): -0.007
[22]
  glycan array binding signal (z-score): 0.12
GalNAc(a1-3)Gal
  glycan array binding signal (z-score): 0.15
GalNAc(b1-3)GlcNAc
  glycan array binding signal (z-score): -0.37
GalNAc(b1-4)GlcNAc
  glycan array binding signal (z-score): 0.33
GalNAc6S(b1-4)GlcNAc
  glycan array binding signal (z-score): -0.071
[23]
  glycan array binding signal (z-score): -0.129
[24]
  glycan array binding signal (z-score): 0.047
[25]
  glycan array binding signal (z-score): -0.052
[26]
  glycan array binding signal (z-score): 1.03
[27]
  glycan array binding signal (z-score): -0.278
Man(a1-3)[Man(a1-6)]Man
  glycan array binding signal (z-score): 0.154
[28]
  glycan array binding signal (z-score): -0.262
Neu5Ac(a2-3)Gal
  glycan array binding signal (z-score): -0.273
[29]
  glycan array binding signal (z-score): 1.07
[30]
  glycan array binding signal (z-score): -0.4
[31]
  glycan array binding signal (z-score): -0.354
[32]
  glycan array binding signal (z-score): 0.614
Neu5Ac(a2-3)Gal(b1-4)Glc
  glycan array binding signal (z-score): 2.91
[33]
  glycan array binding signal (z-score): -0.321
[34]
  glycan array binding signal (z-score): -0.43
[35]
  glycan array binding signal (z-score): 0.695
[36]
  glycan array binding signal (z-score): -0.193
[37]
  glycan array binding signal (z-score): -0.54
[38]
  glycan array binding signal (z-score): -0.139
Neu5Ac(b2-6)GalNAc
  glycan array binding signal (z-score): -0.216
